Most compounds without a hit are left out; they make up all but 19% or so of the library.
TDP1 cell CPT: qHTS for Inhibitors of human tyrosyl-DNA phosphodiesterase 1 (TDP1): qHTS in cells in presence of CPT; Potency, µM (titrated, usually from 46.2 µM), without a hit: at the highest dose activity change, negative = growth inhibition, usual class: inhibitors; 420,000 tested, 12% active; chicken DT40 Tdp1-/-;hTDP1 cells + 20 nM CPT, ATP luminescence, 48 h; also: nearly all actives have a fitted effect of over 55% in size
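Cell growth measured by CellTiter-Glo luminescence after a minimum 48 h, 37 C compound exposure with 20 nM CPT in Tdp1-knockout DT40 cells stably expressing hTDP1, seeded 400/well; qHTS titration format.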
HT1080NT lethal: qHTS for induction of synthetic lethality in tumor cells producing 2HG: qHTS for the HT-1080-NT fibrosarcoma cell line. HT-1080-NT fibrosarcoma viability, CellTiter-Glo ATP luminescence, 48 h. 360,000 tested, 1.6% active. Potency, µM (titrated, usually from 46.1 µM), for the others: at the top dose activity, negative = less viability, usual class: cytotoxic;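 also: NT is the 2HG producing partner of a matched IDH1 knockdown line; 0% = DMSO-treated cells and -100% = media-only wells without cells; nearly all actives have a fitted effect of over 55% in size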
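A 48-hour cytotoxicity screen used HT-1080-NT cells plated 2 hours before compound delivery. ATP-based CellTiter-Glo luminescence measured viability, normalized to DMSO and no-cell controls.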
KB-3-1 cytotox: qHTS assay for MDR1-selective chemotherapeutics: Primary screen using the parental adenocarcinoma cell KB-3-1. KB-3-1 viability, CellTiter-Glo ATP luminescence, 72 h. Potency, µM (doses to about 46.1 µM), hits mostly cytotoxic. 400,000 tested, 1.4% active. AID 1347075, 2019; also: nearly all actives have a fitted effect of over 60% in size
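Cells are dispensed, compounds pinned in, plates held at 37 °C for 72 h, then CellTiter-Glo is added and luminescence read after 10 minutes. Cell line: parental KB-3-1 in phenol-red-free DMEM, 10% FBS.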
KB-V1 cytotox: qHTS assay for MDR1-selective chemotherapeutics: Primary screen using the drug-selected MDR subline cells KB-V1; KB-V1 MDR cells viability, CellTiter-Glo, 72 h; 400,000 tested, 3.4% active; Potency, µM (series often up to 46.1 µM), most hits filed as cytotoxic; also: nearly all actives have a fitted effect of over 60% in size
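Readout: CellTiter-Glo luminescence, 10 min after addition. Cells: KB-V1 MDR subline, 72 h at 37 degrees C with compound. Analysis: corrected, normalized data fitted to concentration-effect curves.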
HT1080 IDH1KD tx: qHTS for induction of synthetic lethality in tumor cells producing 2HG: qHTS for the HT-1080-IDH1KD cell line | 360,000 tested, 2% active | Potency, µM (series often up to 46.1 µM), for the others: at the highest dose activity, negative = toxicity, hits mostly cytotoxic | HT-1080 IDH1 knockdown viability, ATP luminescence, 48 h;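 also: 0% = DMSO wells and -100% = cell-free medium wells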
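Assay cells: HT-1080 with IDH1 knockdown, 750 per well, RPMI/5% FBS. Exposure: 48 h at 37 °C following 2 h pre-incubation. Read: CellTiter-Glo luminescence; fitted concentration-response, curve class assigned.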
TDP1 cell noCPT: qHTS for Inhibitors of human tyrosyl-DNA phosphodiesterase 1 (TDP1): qHTS in cells in absence of CPT | 420,000 tested, 15% active | DT40 Tdp1-/- hTDP1 cells, no CPT, ATP luminescence, 48 h | Potency, µM (highest dose often 46.2 µM), without a hit: at the highest dose activity change, negative = growth inhibition, usual class: inhibitors; also: nearly all actives have a fitted effect of over 55% in size
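Chicken DT40 Tdp1-/- cells stably complemented with human TDP1 were seeded at 400 cells/well with DMSO in place of 20 nM camptothecin. After compound pinning, cells grew at least 48 hr at 37 °C; viability read by CellTiter-Glo luminescence.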
* = called active by the depositor. Calls follow the shape of the dose curve; as a rule, active = well fitted curve in the direction sought with a large enough effect; inconclusive = small, poorly fitted or top-dose-only effect, or another doubt; inactive = no such curve, though single readings can be large; an effect the other way counts as inactive or inconclusive. Unless noted, % is scaled to controls: 0 for no effect and ±100 for the full control effect; potency is read from the fitted curve at half-maximal effect.

What do the screens show for `COCCCNC(=O)Nc1cc(C(=O)NCc2ccc(OC)cc2)ccc1N1CCCC1`?
TDP1 cell CPT: -21.5%; KB-3-1 cytotox: inactive; KB-V1 cytotox: inactive; TDP1 cell noCPT: -25.9%

Results for C/C(CCC12CC3CC(CC(C3)C1)C2)=N\NC(N)=S ?
TDP1 cell CPT: 14.6µM*; HT1080NT lethal: inconclusive; KB-3-1 cytotox: inactive; KB-V1 cytotox: inactive; HT1080 IDH1KD tx: inconclusive; TDP1 cell noCPT: 16.4µM*

Results for C=CC[C@@H](CC(=O)N[C@@H](CO)Cc1ccccc1)C(=O)N[C@@H](COC(=O)[C@@H](CC=C)Cc1ccc(F)cc1)Cc1c[nH]c2ccccc12 ?
TDP1 cell CPT: 16.4µM*; HT1080NT lethal: -8.2%; KB-3-1 cytotox: inactive; KB-V1 cytotox: inactive; HT1080 IDH1KD tx: -9.0%; TDP1 cell noCPT: 20.6µM*

How did CCC(=O)N1CCC1(C)C(=O)Nc1ccc(OC)c(OC)c1 (centres undefined) do in these assays?
TDP1 cell CPT: -0.1%; HT1080NT lethal: 8.9%; KB-3-1 cytotox: inactive; KB-V1 cytotox: inconclusive; HT1080 IDH1KD tx: 0.0%; TDP1 cell noCPT: 1.3%

How did COCCCNC(=O)C1CCN(c2cc(C)nc3c(-c4ccc(Cl)cc4)c(C)nn23)CC1 do in these assays?
TDP1 cell CPT: -20.4%; KB-3-1 cytotox: inactive; KB-V1 cytotox: inactive; TDP1 cell noCPT: -19.7%

What do the screens show for `COc1ccc(CNc2ncnc3ccc(-c4ccoc4)cc23)c(OC)c1`?
TDP1 cell CPT: inconclusive; TDP1 cell noCPT: -25.9%

Results for COCCn1c(=O)c(CCc2ccccc2)nc2cnc(Oc3ccccc3)nc21 ?
TDP1 cell CPT: -12.5%; TDP1 cell noCPT: -18.9%

How did NC(=O)c1ccsc1NC(=O)c1coc2ccccc2c1=O do in these assays?
TDP1 cell CPT: inconclusive; HT1080NT lethal: -2.3%; KB-3-1 cytotox: inactive; KB-V1 cytotox: inactive; HT1080 IDH1KD tx: -15.3%; TDP1 cell noCPT: 29.1µM*

How did N=C(N=C(N)N)N1CCc2ccccc21 do in these assays?
TDP1 cell CPT: inconclusive; HT1080NT lethal: 1.7%; KB-3-1 cytotox: inactive; KB-V1 cytotox: inactive; HT1080 IDH1KD tx: -0.3%; TDP1 cell noCPT: 13µM*

Results for COc1ccc(CN2CCc3cc(OC)c(OC)cc3C2)cc1O ?
TDP1 cell CPT: inconclusive; HT1080NT lethal: 0.9%; KB-3-1 cytotox: inconclusive; KB-V1 cytotox: 16.4µM*; HT1080 IDH1KD tx: -10.4%; TDP1 cell noCPT: inconclusive

How did CC(C)c1nn2c(=O)cc(COC(=O)c3ccc(NC(=O)COc4ccccc4)cc3)nc2s1 do in these assays?
TDP1 cell CPT: 3.3%; TDP1 cell noCPT: -29.9%

How did Cc1cccc(CNc2nc(-c3ccc(C(=O)N(C)C)cc3)nc3ccccc23)c1 do in these assays?
TDP1 cell CPT: 23.1µM*; TDP1 cell noCPT: 2.91µM*

What do the screens show for `Oc1ccc(C[C@@H]2CNCCN2CCc2cccc3ccccc23)cc1`?
TDP1 cell CPT: 14.6µM*; HT1080NT lethal: -19.4%; KB-3-1 cytotox: inactive; KB-V1 cytotox: inactive; HT1080 IDH1KD tx: -21.5%; TDP1 cell noCPT: 20.6µM*

Results for Cc1nn(-c2ccc(F)cc2)c2sc(C(=O)N3CCCCCC3)cc12 ?
TDP1 cell CPT: inconclusive; HT1080NT lethal: -18.4%; KB-3-1 cytotox: inactive; KB-V1 cytotox: inactive; HT1080 IDH1KD tx: -27.0%; TDP1 cell noCPT: inconclusive

How did CC(=O)N1c2ccc(S(=O)(=O)NCC3CCC(C(=O)Nc4cccc(C)n4)CC3)cc2CC1C (centres undefined) do in these assays?
TDP1 cell CPT: 25.9µM*; HT1080NT lethal: -25.2%; KB-3-1 cytotox: inconclusive; KB-V1 cytotox: inactive; HT1080 IDH1KD tx: -11.4%; TDP1 cell noCPT: 18.4µM*

How did CCCCCCCCCCCCCCCC[n+]1ccc(C(N)=O)cc1 do in these assays?
TDP1 cell CPT: 4.61µM*; HT1080NT lethal: -4.2%; KB-3-1 cytotox: inconclusive; KB-V1 cytotox: inactive; HT1080 IDH1KD tx: -6.3%; TDP1 cell noCPT: 2.91µM*

Results for CC(C)n1c(SCc2ccccc2F)nc2c1c(=O)n(C)c(=O)n2C ?
TDP1 cell CPT: 20.6µM*; HT1080NT lethal: -14.5%; KB-3-1 cytotox: inactive; KB-V1 cytotox: inconclusive; HT1080 IDH1KD tx: -9.8%; TDP1 cell noCPT: 25.9µM*

Results for CCc1ccc2c(F)cccc2n1 ?
TDP1 cell CPT: -5.6%; HT1080NT lethal: 24.9%; KB-3-1 cytotox: inactive; KB-V1 cytotox: inactive; HT1080 IDH1KD tx: 4.5%; TDP1 cell noCPT: -6.5%

Results for CC(C)CCNC(=O)c1ccc2c(c1)N(Cc1ccccc1F)C(=O)c1ccccc1S2(=O)=O ?
TDP1 cell CPT: inconclusive; KB-3-1 cytotox: inactive; KB-V1 cytotox: inactive; TDP1 cell noCPT: inconclusive

What do the screens show for `COc1ccc(NC(=O)CSc2oc(-c3ccco3)nc2S(=O)(=O)c2ccccc2)c(OC)c1`?
TDP1 cell CPT: inconclusive; KB-3-1 cytotox: inactive; KB-V1 cytotox: inactive; TDP1 cell noCPT: inconclusive

How did CC1CCN(C(=O)CNC(=O)CNC(=O)Cc2ccccc2)CC1 do in these assays?
TDP1 cell CPT: -10.0%; HT1080NT lethal: 3.9%; HT1080 IDH1KD tx: 5.7%; TDP1 cell noCPT: 6.6%

What do the screens show for `COc1ccc(-c2ccc3[nH]c4c(c3c2)CCN2C(=O)[C@@H]([C@H](C)O)[C@@H](N(C)C(=O)Nc3cc(Cl)cc(Cl)c3)C[C@@H]42)cc1`?
TDP1 cell CPT: 23.1µM*; HT1080NT lethal: inconclusive; KB-3-1 cytotox: inconclusive; KB-V1 cytotox: inactive; HT1080 IDH1KD tx: 15.0%; TDP1 cell noCPT: 14.6µM*

What do the screens show for `CCOC(=O)c1cc(-c2ccccc2)sc1NC(=O)c1ccc(OC)c(OC)c1`?
TDP1 cell CPT: 13µM*; HT1080NT lethal: 21.6%; KB-3-1 cytotox: inactive; KB-V1 cytotox: inconclusive; HT1080 IDH1KD tx: 15.2%; TDP1 cell noCPT: inconclusive

How did CCOC(=O)c1ccc(NC(=O)CC2C(=O)N(c3cccc(OC)c3)C(=O)N2Cc2cccnc2)cc1 (centres undefined) do in these assays?
TDP1 cell CPT: 13µM*; TDP1 cell noCPT: 20.6µM*

How did COc1ccc(OC)c(/C=C/C(=O)c2ccc(Cl)cc2)c1 do in these assays?
TDP1 cell CPT: 18.4µM*; HT1080NT lethal: inconclusive; KB-3-1 cytotox: inactive; KB-V1 cytotox: inconclusive; HT1080 IDH1KD tx: inconclusive; TDP1 cell noCPT: inconclusive

Screening data from PubChem BioAssay.
